Laboratory results published in PubChem BioAssay AID743200 (The Scripps Research Institute Molecular Screening Center, 2013).
Among all 1,500 compounds or so, about 950 (63%) were called active. Cut-off read from the data, not from the text of the source: active = inhibition above about 25%; inactive = the rest. So high a share suggests a set chosen from earlier hits. The list is a sample of the results.

These molecules were tested against Major prion protein (Homo sapiens) (UniProt P04156) (assay: confirmation of inhibitors of cell surface human prion protein, confirmation, cell-based, TR-FRET (AID 743200)). Settings: cell surface PrPC level, at 13.8 µM, active compounds read high.

| SMILES | inhibition |
| --- | --- |
| CCOC(=O)c1c(C)[nH]c(=S)c(C#N)c1-c1ccccc1 | 43.5% (active) |
| Cc1ccsc1C(=O)OCC(=O)Nc1cccc(F)c1 | 8.25% (inactive) |
| NC(=O)C1CCN(Cc2nc3c(Br)cc(Br)cc3c(=O)[nH]2)CC1 | 41.7% (active) |
| CC(=O)c1sc2nc(SCC(=O)N3CCCCC3)[nH]c(=O)c2c1C | 28.8% (active) |
| Cc1nc(/N=C(\N)NC(=O)NC2CCCCC2)nc2ccccc12 | 29.3% (active) |
| COc1ccc(NC(=O)COC(=O)CNC(=O)C2CCCCC2)cc1 | 3.04% (inactive) |
| FC(F)(F)c1cccc(NC(=S)OC2CCC23CCC(c2ccccc2)CC3)c1 (stereo not drawn) | 15.7% (inactive) |
| CCOC(=O)c1c(-c2ccccc2)oc2cc(Br)c(O)cc12 | 90.9% (active) |
| O=C(COC(=O)c1ccccc1SCC(=O)NC1CCCCC1)NC1CCCCC1 | 24.6% (active) |
| COC(=O)CSc1nc(C2CC2)nc2ccccc12 | 35.9% (active) |
| CCC(C)(O)C(=O)OC1C(=O)OC2CC3C(C)=CC(=O)C(O)C3(C)C3C4(O)OCC23C1C(C)C4O (stereo not drawn) | 98.8% (active) |
| O=C(/C=C/c1ccc([N+](=O)[O-])o1)NNC(=O)c1ccc(F)cc1 | 64.6% (active) |
| CCCCNc1c(-c2cccc(Sc3ccc(OC)cc3)c2)nc2ccccn12 | 17% (inactive) |
| O=C(Nc1ccc(C2CC2(Cl)Cl)cc1)c1cccc([N+](=O)[O-])c1 (stereo not drawn) | 24.7% (active) |
| CCCCCCCCCCCCn1ccc(=N)cc1 | 38.5% (active) |
| O=C(Oc1ccccc1)Oc1ccc2c(c1)oc(=O)c1ccccc12 | 40.9% (active) |
| COc1cc(-n2c(=S)[nH]c3ccc(C)cc3c2=O)c(Cl)cc1Cl | 46.2% (active) |
| N#Cc1c(-c2cccs2)nc(SCC(=O)c2ccc(Br)cc2)[nH]c1=O | 74.2% (active) |
| Cc1[nH]n(-c2ccccc2)c(=O)c1/C=N/NC(=O)c1ccoc1C | 60.1% (active) |
| CCCc1nc(SCC(=O)Nc2ccc(S(=O)(=O)N(C)C)cc2)c2ccccc2n1 | 90.7% (active) |
| N#C/C=C1\Sc2ccccc2C(=O)N1CC(=O)N1CCN(S(=O)(=O)c2ccccc2)CC1 | 67.5% (active) |

| SMILES | inhibition |
| --- | --- |
| COc1cccc2sc3cc(NCC[C@@H]4CCCN4C)ccc3c(=O)c12 | 46% (active) |
| CC(=O)N1CCCc2cc(S(=O)(=O)N3CCCC(C(=O)N4CCN(c5cccc(Cl)c5)CC4)C3)ccc21 (stereo not drawn) | 38.3% (active) |
| Cc1ccc(NC(=O)c2sc3nc(N)c(C#N)cc3c2N)cc1 | 35.3% (active) |
| CN(C)CCNC(=O)c1ccc(Cl)c2cc3ccccc3nc12 | 45.2% (active) |
| CC(=O)N1c2ccc(S(=O)(=O)N3CCCC(C(=O)Nc4cccc(F)c4)C3)cc2CC1C (stereo not drawn) | 49.1% (active) |
| O=C(c1ccc(F)cc1)c1cn(Cc2ccc(F)cc2)c2cc3c(cc2c1=O)OCCO3 | 90.5% (active) |
| COc1ccc2c(Cl)c(-c3nnco3)sc2c1 | 37.6% (active) |
| Cc1cccc(CS(=O)(=O)c2ncc(Cl)c(C(=O)Nc3ccc(F)cc3)n2)c1 | 15.9% (inactive) |
| COC(=O)Cc1[nH]n(-c2nc3ccccc3s2)c(=O)c1C(C)=Nc1ccc(OC)cc1 | 5.13% (inactive) |
| O=C(Cc1ccccc1)Nc1cccc(NC(=O)c2ccccc2)c1 | 11.2% (inactive) |
| COc1ccc(S(=O)(=O)N2CCOCC2)cc1NC(=O)CSc1ncnc2ccccc12 | 92.1% (active) |
| Cc1sc2ncnc(SCC(=O)Nc3ccc(CN4CCCC4)cc3)c2c1C | 53.1% (active) |
| O=c1[nH]cccc1-c1nc2ccccc2n1Cc1ccc(Cl)cc1 | 35.3% (active) |
| N#Cc1ccc(OCC(=O)Nc2nc(-c3ccccn3)cs2)cc1 | 18.7% (inactive) |
| O=C(Nc1cccn(Cc2ccccc2Cl)c1=O)NC1CCCCC1 | 15.9% (inactive) |
| CCc1c(C)nc2cc(-c3cccs3)[nH]n2c1=O | 41.7% (active) |
| CCCCCCCCn1c2c(c(=N)c3c1CCC3)CCCC2 | 44.9% (active) |
| O=C1CCCC2=C1C(c1cccs1)n1nc(SCc3ccccc3)nc1N2 (stereo not drawn) | 20% (inactive) |
| Cc1cc2ccccc2n1CCNC(=O)COc1ccc2ccccc2c1 | 48.4% (active) |
| Cc1ccnc(NC(=O)C2CCN(S(=O)(=O)c3c(C)c(C)cc(C)c3C)CC2)c1 | 20.7% (inactive) |
| Fc1ccc2[nH]c3c(N4CCSCC4)ncnc3c2c1 | 35.3% (active) |

| SMILES | inhibition |
| --- | --- |
| COc1ccc(OC)c(NC(=O)c2cc(-c3cc(F)ccc3OCC3CCCO3)n[nH]2)c1 (stereo not drawn) | 10.2% (inactive) |
| CCCOc1ccc(C2C(C(=O)c3ccc(C)o3)=C(O)C(=O)N2CCCn2ccnc2)cc1 (stereo not drawn) | 52.6% (active) |
| Cc1ccc(CNC(=O)Nc2nnc([C@H]3C[C@H](O)[C@@H](CO)O3)s2)cc1 | -0.76% (inactive) |
| Cc1cccc(NC(=O)c2nc(S(=O)(=O)Cc3ccccc3)ncc2Cl)c1 | 39.3% (active) |
| CO[C@H]([C@H](C)/C=C/N(C)C=O)[C@@H](C)C(=O)CC[C@H](C)[C@H](O)[C@H](C)[C@H]1OC(=O)/C=C/C(C)=C/[C@H](O)[C@H](OC)C[C@@H]2C=CC[C@@H](C[C@H](OC)[C@@]3(CO3)[C@@H](OC)C[C@@H](OC)[C@@H]1C)O2 | 32.5% (active) |
| O=C(Nc1ccc(N2CCN(C(=O)c3ccccc3)CC2)c(Cl)c1)c1cccnc1 | 12.3% (inactive) |
| COc1ccc(C(=O)Nc2nc(-c3ccc(S(=O)(=O)N4CCOCC4)cc3)cs2)cc1 | 27.4% (active) |
| Cc1ccc(CSc2ccc(S(=O)(=O)N3CCCCC3)cn2)cc1 | 6.8% (inactive) |
| C=CCNC(=O)CSc1nc2scc(-c3ccco3)c2c(=O)n1CC=C | 31.3% (active) |
| CC1(C)Cc2ccccc2-c2[nH]c(=S)[nH]c(=O)c21 | 81.8% (active) |
| CCc1nc(SCC(=O)NNC(=O)c2ccc(C)cc2)c2ccccc2n1 | 118% (active) |
| CCCCC(=O)NC(c1ccc(OC)c(OC)c1)c1ccc2cccnc2c1O (stereo not drawn) | 26.9% (active) |
| O=C(CC(O)(C(F)(F)F)C(F)(F)F)Nc1ccc(Cl)c(Cl)c1 | 58.3% (active) |
| CC(=O)N1CCCc2cc(S(=O)(=O)N3CCCC(C(=O)NCc4ccc(Cl)cc4)C3)ccc21 (stereo not drawn) | 17.2% (inactive) |
| CC(=O)Nc1cccc(OCC(=O)/C=C2\N(C)c3ccccc3C2(C)C)c1 | 20.8% (inactive) |
| O=C(NC(Nc1nc2ccc([N+](=O)[O-])cc2s1)(C(F)(F)F)C(F)(F)F)c1ccccc1 | 65.9% (active) |
| Cc1cc2cc(CNC(=O)c3ccc(S(=O)(=O)N4CCOCC4)cc3)ccc2[nH]1 | 15.2% (inactive) |
| Cn1c(=S)sc2ccc3ccccc3c21 | 75.4% (active) |
| CN1/C(=C\C(=O)c2oc3ccccc3c2N)C(C)(C)c2ccccc21 | 49.3% (active) |
| Cc1ccc(Oc2cnn(-c3ccccc3)c(=O)c2Br)cc1 | 51.9% (active) |
| CC(=O)c1nc(N2C(=O)C3CC=C(C)CC3C2=O)sc1C (stereo not drawn) | 18% (inactive) |
